# G9a inh = G9a (human) methyltransferase inhibition | Potency, µM (highest dose often 102 µM), for the others: at the top dose activity, negative = inhibition, most hits filed as inhibitors | Q96KQ7 | hit rate 8.8% among 350,000 | G9a H3K9 monomethylation, AlphaScreen, 2 h; also: potency is read from the fitted curve at half-maximal effect; % is scaled to controls: 0 for no effect and ±100 for the full control effect; nearly all actives have a fitted effect of over 75% in size
#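 Methyltransferase reactions run at room temperature for 2 h (20 nM enzyme, 500 nM biotin-H3K9 peptide, 20 uM SAM) after a 15 min compound preincubation; product detected by AlphaScreen beads and anti-H3K9me1 antibody.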
# PI5P4Ka inh = inhibitors of human PI5P4K alpha; P48426; PI5P4Kalpha enzyme, ADP-Glo luminescence, 60 min; stronger effect = lower value; max response, %; hit rate 1.2% among 330,000; active = max response of -50% or lower; inconclusive = between -30% and -50%; inactive = -30% or higher; also: value at the top dose of about 77 µM; % is scaled to controls: 0 for no effect and ±100 for the full control effect
#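 ADP-Glo luminescence end-point read after a 60 min room-temperature kinase reaction of PI5P4Kalpha plus substrate, initiated with ATP at 5 microM final. Buffer: 0.038 M HEPES pH 7.4, EGTA, 0.1% CHAPS, 5% DMSO.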
# PLK1 PBD inh = inhibitors of human PLK1 polo-box domain binding. Potency, µM, for the others: max response, negative = inhibition, most hits filed as inhibitors. hit rate 2.8% among 360,000. P53350. Plk1 PBD binding of FITC phosphopeptide, fluorescence polarization; also: potency is read from the fitted curve at half-maximal effect; series mostly up to about 57 µM; % is scaled to controls: 0 for no effect and ±100 for the full control effect; nearly all actives have a fitted effect of over 65% in size
# JMJD2A Tudor = JMJD2A Tudor domain (human) inhibition | Potency, µM (highest dose often 114 µM), inactives show at the top dose activity change, negative = inhibition, hits mostly inhibitors | hit rate 4.4% among 390,000 | AlphaScreen JMJD2A-Tudor / H3K4me3 peptide binding | O75164 | AID 504339; also: potency is read from the fitted curve at half-maximal effect; % is scaled to controls: 0 for no effect and ±100 for the full control effect; nearly all actives have a fitted effect of over 50% in size
# Target sequence (O75164 whole entry, looked up, the tested form may be a part): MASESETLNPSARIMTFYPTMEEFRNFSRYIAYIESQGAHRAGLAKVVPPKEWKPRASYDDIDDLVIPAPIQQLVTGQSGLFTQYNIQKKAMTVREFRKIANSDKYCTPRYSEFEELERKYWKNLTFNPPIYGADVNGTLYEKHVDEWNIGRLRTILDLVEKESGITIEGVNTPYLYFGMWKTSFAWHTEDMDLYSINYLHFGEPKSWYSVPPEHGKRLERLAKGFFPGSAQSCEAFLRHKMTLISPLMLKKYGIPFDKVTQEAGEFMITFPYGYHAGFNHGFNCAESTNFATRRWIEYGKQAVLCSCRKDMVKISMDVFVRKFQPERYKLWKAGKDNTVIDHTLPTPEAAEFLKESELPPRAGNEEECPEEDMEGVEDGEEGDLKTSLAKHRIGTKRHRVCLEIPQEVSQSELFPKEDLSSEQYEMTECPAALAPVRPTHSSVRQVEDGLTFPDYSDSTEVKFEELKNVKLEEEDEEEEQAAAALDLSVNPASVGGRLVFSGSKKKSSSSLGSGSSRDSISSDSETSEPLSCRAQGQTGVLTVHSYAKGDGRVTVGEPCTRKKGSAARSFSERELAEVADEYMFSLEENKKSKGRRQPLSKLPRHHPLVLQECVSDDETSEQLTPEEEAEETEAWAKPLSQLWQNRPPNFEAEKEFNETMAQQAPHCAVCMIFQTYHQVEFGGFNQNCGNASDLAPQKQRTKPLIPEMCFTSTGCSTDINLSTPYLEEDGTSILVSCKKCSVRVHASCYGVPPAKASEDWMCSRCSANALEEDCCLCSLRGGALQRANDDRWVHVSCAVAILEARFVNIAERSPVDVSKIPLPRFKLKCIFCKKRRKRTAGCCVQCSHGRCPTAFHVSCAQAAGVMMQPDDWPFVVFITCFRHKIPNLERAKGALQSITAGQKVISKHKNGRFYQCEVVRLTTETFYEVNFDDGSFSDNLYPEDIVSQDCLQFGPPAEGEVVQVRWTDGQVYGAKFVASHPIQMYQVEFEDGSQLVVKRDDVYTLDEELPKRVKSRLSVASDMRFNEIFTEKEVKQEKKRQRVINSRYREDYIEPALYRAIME
# BAZ2B block = blocks human BAZ2B; Potency, µM (highest dose often 114 µM), inactives show top-dose activity change, negative = inhibition, hits mostly inhibitors; AlphaScreen BAZ2B-H3K14Ac peptide displacement; Q9UIF8; hit rate 4.4% among 360,000; AID 504333; also: potency is read from the fitted curve at half-maximal effect; % is scaled to controls: 0 for no effect and ±100 for the full control effect; nearly all actives have a fitted effect of over 60% in size
#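 In this displacement format the biotinylated H3(5-23) peptide acetylated at Lys14 serves as ligand at 50 nM, with BAZ2B at 50 nM in PBS pH 7.4 containing 0.01% Tween-20. Donor and acceptor beads are 10 ug/mL final.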
# HP1b chromo inh = HP1-beta chromodomain-methylated histone interaction inhibition; P83916; AlphaScreen HP1-beta / biotin-H3K9me3 peptide binding; Potency, µM (top dose mostly 114 µM), inactives show at the highest dose activity change, negative = inhibition, usual class: inhibitors; hit rate 0.56% among 390,000; also: potency is read from the fitted curve at half-maximal effect; nearly all actives have a fitted effect of over 70% in size
#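 Compound inhibition of the preformed complex between 50 nM HP1-beta and 50 nM biotinylated H3K9me3 peptide was read by AlphaScreen. Buffer was PBS pH 7.4 with 0.01% Tween-20. Incubations ran 30 min at room temperature, with 10 ug/mL donor/acceptor beads.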
# An asterisk follows results filed as active; ? = inconclusive; . = not tested or not shown; ! = a repeat was not active; [ ] = remark or other dose. Sampled rows, rich in hits. Any-hit rate of the full collection: about 12%. Unless noted, calls follow the shape of the dose curve; as a rule, active = well fitted curve in the direction sought with a large enough effect; inconclusive = small, poorly fitted or top-dose-only effect, or another doubt; inactive = no such curve, though single readings can be large; an effect the other way counts as inactive or inconclusive.
SMILES,G9a inh,PI5P4Ka inh,PLK1 PBD inh,JMJD2A Tudor,BAZ2B block,HP1b chromo inh
Cn1c(=O)n(C)c2cc([N+](=O)[O-])c(N3CCN(S(=O)(=O)c4ccc(C(C)(C)C)cc4)CC3)cc21,?,.,-6%,-32%,-34%,-14%
Cc1nc2cc(NS(=O)(=O)c3cccc4cccnc34)ccc2s1,.,3,-11%,-10%,7%,35%
CC(C)OC(=O)N(C)C[C@H]1OCc2cn(nn2)CCCC(=O)N([C@H](C)CO)C[C@@H]1C,.,-12,-17%,.,.,.
O=c1c2c(-c3ccc([N+](=O)[O-])cc3)csc2nc2n1CCCCC2,35µM*,-12,-21%,?,?,?
Clc1ccc(-c2noc(-c3cccnc3NCc3ccco3)n2)cc1,-28%[59 µM],.,.,-13%,?,21%
COc1ccc(/C=C/C(=O)c2ccccc2O)cc1,45µM*,-2,-10%,63µM*,?,-21%
CCn1cnc2cc(NCc3ccccc3Cl)ccc21,45µM*,2,-11%,?,?,?
CCN(CC)C(=O)Cn1cnc2ccccc2c1=O,20µM*,-5,2%,-7%,22%,44%
c1ccc(Cc2ccc(OCCN3CCOCC3)cc2)cc1,-9%,10,0%,-24%,-25%,20%
COCCCNC(=S)N/N=C/c1ccc2ccccc2c1,50µM*,8,-10%,-33%,?,13%
COc1cc(N=Nc2ccc(C(=O)N(C)C)cc2)c(C)cc1N,.,-3,6%,3.5µM*,.,20µM*
Cc1cc(C)c(C(=O)N2CCCC(Nc3ccc(C)c(C)c3)C2)o1 (stereo not drawn),-48%[59 µM],5,-5%,?,?,-32%
COc1ccc(NS(=O)(=O)c2cc(NC(=O)c3ccc(Cl)cc3)ccc2N2CCOCC2)cc1,.,0,18%,-29%,.,2%
CCc1nn2c(=O)cc(COC(=O)C3CCCCC3)nc2s1,10%[59 µM],.,.,-5%,-5%,10%
CC(Sc1ncnc2sc(-c3ccccc3)cc12)C(N)=O (stereo not drawn),.,-3,-7%,-21%,79µM*,26%
CCOC(=O)CN1C(=O)S/C(=C/c2ccc(OC)c([N+](=O)[O-])c2)C1=O,25%[59 µM],-6,-8%,3%,6%,28%
CCN(CC)C(=O)CSc1nnc(-c2ccco2)n1Cc1ccco1,40µM*,.,-4%,-19%,-10%,24%
Cc1cccc(-n2ncc3c(N4CCCC4)ncnc32)c1,4%[59 µM],.,-8%,-2%,0%,40%
C=CCn1c(SCC(=O)Nc2cc(C)on2)nc2sc3c(c2c1=O)CCCC3,-1%[12.7 µM],-6,27µM*,-7%[11.4 µM],8%,-8%
COc1ccc(N2CCN(CC(O)COc3ccc4c(c3)CCC4)CC2)cc1 (stereo not drawn),?,-7,-10%,56µM*,35µM*,?
Cc1ccc(-c2nc(SCC(=O)NCC3CCCO3)c3c(=O)n(C)c(=O)n(C)c3n2)cc1 (stereo not drawn),8%[59 µM],.,.,3%,7%,33%[57 µM]
COc1ccc(-c2csc(C(O)c3ccc(F)cc3)n2)cn1 (stereo not drawn),.,4,5%,.,.,.
CCc1ccc(CNC(=O)C2CCN(S(=O)(=O)N3CC(C)CC(C)C3)CC2)cc1 (stereo not drawn),2%,-1,-4%,-10%,50µM*,26%
O=C(NCSc1ccccc1)c1ccccc1,2%[2.33 µM],5,24µM*,-9%,0%,28%
COc1ccc(S(=O)(=O)N=Nc2c(O)[nH]c3ccccc23)cc1,3.2µM*,-17,-14%,-27%,-3%,61%
SMILES,G9a inh,PI5P4Ka inh,PLK1 PBD inh,JMJD2A Tudor,BAZ2B block,HP1b chromo inh
O=c1cc(-c2ccc(O)cc2)oc2cc(O[C@H]3OC(CO)C(O)C(O)C3O)cc(O)c12 (stereo partly drawn),-37%[2.33 µM],.,.,.,.,.
NCCCC[C@H](NC(=O)C1CCNCC1)c1nnc(CN)o1,-135%[59 µM],.,.,.,?,.
COc1ccc(C2C=C(c3ccc(Cl)c(Cl)c3)Nc3ncnn32)cc1 (stereo not drawn),-2%[59 µM],.,.,-19%,-4%,51%
CN1C(=O)/C(=C/c2cc(N=Nc3ccccc3)ccc2O)SC1=S,8.9µM*,.,?,5µM*,2.2µM*,?
N#Cc1ccc2sn(-c3ccccc3)c(=O)c2c1,.,-108*,2.7µM*,.,.,.
NC(=O)CSc1nnc(-c2ccc(S(=O)(=O)N3CCCC3)cc2)o1,11µM*,.,7%,-9%,0%,38%
COc1ccc2[nH]cc(CCNc3ccnc(-c4c(C)noc4C)n3)c2c1,34%[0.501 µM],.,.,.,.,.
O=C(N/N=C/c1ccc(O)c2ncccc12)c1cccc(Br)c1,-29%,?,11%,22µM*,8.9µM*,34%
CCN(CC)C(=O)CSc1ncccc1-c1nc2ccccc2[nH]1,50µM*,1,-3%,-14%,-12%,34%
O=C(/C=C/[C@H]1O[C@@H](n2ccc(=O)[nH]c2=O)[C@H](O)[C@@H]1O)NCCN1CCCCC1,.,3,5%,.,.,.
Cc1ccc(C(=O)O)cc1NC(=S)NC(=O)c1ccc([N+](=O)[O-])c(C)c1,50µM*,-10,-23%,-6%,?,6%
COc1ccc(-c2cn3c(n2)sc2cc(C(=O)NCC(C)c4ccccc4)ccc23)cc1 (stereo not drawn),-4%[59 µM],.,.,-6%,-17%,37%
O=C(Nc1ccccc1N1CCN(C(=O)c2ccc(Cl)cc2)CC1)c1cc2ccccc2o1,3%[12.7 µM],3,30µM*,-6%[11.4 µM],5%,-26%
CC(C)c1cc(Nc2cccc(O)c2)cc(C(C)C)c1O,?,.,.,.,32µM*,.
CCOC(=O)c1ccccc1NC(=O)c1c2c(nc3ccccc13)C(=O)N(C1CCCCC1)C2,-1%[59 µM],.,.,-7%,-2%,36%
COc1ccc(C(=O)NC(=S)NC2CCSC2=O)cc1 (stereo not drawn),10µM*,1,-15%,-12%,-5%,32%
S=c1[nH]cnc2sc(-c3ccccc3)cc12,35µM*,-11,?,-21%,-4%,16%
CC(C)c1ccc(NC2CCCN(C(=O)c3cscn3)C2)cc1 (stereo not drawn),-12%,0,-15%,-28%,-28%,17%
O=c1c2oc3ccccc3c2[nH]c(=S)n1-c1ccccc1,8.9µM*,4,27µM*,?,2%,-27%
CCN(CC)C(=O)CSc1nnc(-c2ccco2)n1N,-2%[12.7 µM],2,-4%,37%,-5%,35%
O=C(N/N=C\c1ccncc1)c1ccc(Br)s1,66%,-5,0%,-11%,-14%,53%
O=[N+]([O-])c1ccc(N2CCN(Cc3ccccc3)CC2)s1,-30%[2.33 µM],1,1%,-16%,?,5%
Cc1ccccc1CSc1nnc(-c2cccs2)n1Cc1ccco1,-32%[0.0925 µM],.,-4%,-33%,?,20%

# Screens as filed in PubChem.
